The record followed here is PubChem BioAssay.

Activity calls are given as the source filed them.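 Rule for the calls, unless noted: active = inhibition of the reporter signal at or above 50%; inactive = inhibition below 50%.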

Assay [1] can be described thus: inhibitors of TNFa-induced NFkB p65 translocation, primary screen, imaging, HUVEC, MLSMR starter and 10KST1 sets (AID 438;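 active = inhibition above 20% together with a positive visual image hit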;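 note: compound added about 3h40 before a 20 min TNFalpha stimulation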;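 for inhibition: signal is the nuclear over cytoplasmic p65 intensity ratio per well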). Particulars: HUVEC TNFa-induced p65 nuclear translocation; cell count: measured here: nuclei count (cytotoxicity indicator), at 2.08 µM; inhibition: at 2 µM, stronger effect = higher value, 0% TNFa-plus-vehicle, 100% no-TNFa wells.
Assay [2] is described as follows: reduction of polyQ htt aggregates in cells – imaging, exon1htt(103Q)mCFP cells, high-content imaging, primary screen (AID 483;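 active = visual image review flags a hit and inhibition of aggregation exceeds 20%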;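 note: compound exposure lasted 3 days before fixation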;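 for nuclei count: percent of the per-plate median nuclei count of sample wells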). Particulars: exon1htt(103Q)mCFP cell line, aggregate imaging, at 2 µM; inhibition of aggregation: stronger effect = higher value; nuclei count: measured here: cell count, toxicity.
A short description of assay [3]: endothelial E-selectin expression blockers – imaging, HUVEC, immunofluorescence, MLSMR starter and 10KST1 sets, primary screen (AID 487;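 active = visually confirmed hit in the image check and inhibition above 20%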;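 for inhibition: signal is fraction of cell area covered by stained E-selectin grains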;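 for nuclei count: 100% = median nuclei count of all wells on the same plate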). Particulars: HUVEC TNFalpha-induced E-selectin immunofluorescence imaging, at 2 µM; inhibition: stronger effect = higher value; nuclei count: measured here: cell number, toxicity.
Assay [4] deals with Voltage-gated potassium channel subunit beta-2 (Rattus norvegicus) (UniProt P62483). The experiment in a line: inhibitors of rat Kvbeta2 reductase activity – biochemical, NADPH fluorescence, primary screen (AID 622;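 active = fluorescence slope higher than the sample average by over 3 SD, cut at about -0.22 in these data, passing the limit was not always enough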;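 note: slope of raw intensity against log time taken from 70 to 1610 s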). Particulars: recombinant KvBeta, 4-cyanobenzaldehyde reduction, at 10 µM, stronger effect = higher value.
Assay [5] shares this target. As to the kind of experiment: enhancers of rat Kvbeta2 NADPH turnover – biochemical, NADPH fluorescence, primary screen (AID 623;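 active = NADPH fluorescence slope more negative than the mean of all samples by about 3 SD, 99.7% confidence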;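 note: fluorescence intensity change per second fitted from 20 to 320 s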). Particulars: Recombinant KvBeta, NADPH fluorescence decrease slope, 10 min; at 10 µM; stronger effect = lower value.
The target in assay [6] is Alpha-2C adrenergic receptor (Homo sapiens) (UniProt P18825). As to the kind of experiment: compounds altering alpha2C-coupled GIRK flux – cell-based, HEK293 alpha2C/GIRK1/2, thallium flux, primary screen (AID 624;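 active = fluorescence slope after compound addition differing from the mean of all screened samples at 99.7% confidence, in either direction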;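 note: slope of fluorescence ratio to pre-addition baseline per second over 15 to 24 s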). Particulars: thallium flux BTC fluorescence, at 10 µM, actives lie on both sides.
A short description of assay [7]: blockers of RIG-like receptor reporter activation – cell-based, Sendai virus stimulus, luciferase, 10K MLSCN set, TLR/RLR signaling modifier project, primary screen (AID 602276;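 active = inhibition at or above 50% at 10 µM; inactive = inhibition below 50%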;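 note: firefly luciferase from ISG56 promoter only with Renilla not read in this screen; 0% = Sendai virus plus DMSO and 100% = medium plus DMSO without virus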). Particulars: HEK293 RL24 IRF3 luciferase reporter, at 10 µM, stronger effect = higher value.
The nature of assay [8]: TLR3 IRF3 reporter activation blockers – cell-based, poly I:C stimulus, luciferase, 10K MLSCN set, primary screen (AID 602277). Particulars: HEK293-TLR3 RL24 IRF3 luciferase reporter, at 10 µM, stronger effect = higher value.

Voltage-gated potassium channel subunit beta-2 (Rattus norvegicus), sequence (P62483 whole entry, looked up): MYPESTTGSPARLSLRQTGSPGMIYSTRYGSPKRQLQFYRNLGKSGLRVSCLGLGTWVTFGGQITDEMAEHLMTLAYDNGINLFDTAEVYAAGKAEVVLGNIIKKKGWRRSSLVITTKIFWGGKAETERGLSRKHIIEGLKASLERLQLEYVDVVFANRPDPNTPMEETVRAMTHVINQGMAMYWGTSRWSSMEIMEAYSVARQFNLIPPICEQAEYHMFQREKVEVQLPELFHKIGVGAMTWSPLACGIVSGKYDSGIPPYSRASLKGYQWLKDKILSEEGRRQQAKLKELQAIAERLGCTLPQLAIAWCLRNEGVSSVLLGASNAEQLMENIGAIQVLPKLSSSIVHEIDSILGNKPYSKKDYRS
Alpha-2C adrenergic receptor (Homo sapiens), sequence (P18825 whole entry, looked up): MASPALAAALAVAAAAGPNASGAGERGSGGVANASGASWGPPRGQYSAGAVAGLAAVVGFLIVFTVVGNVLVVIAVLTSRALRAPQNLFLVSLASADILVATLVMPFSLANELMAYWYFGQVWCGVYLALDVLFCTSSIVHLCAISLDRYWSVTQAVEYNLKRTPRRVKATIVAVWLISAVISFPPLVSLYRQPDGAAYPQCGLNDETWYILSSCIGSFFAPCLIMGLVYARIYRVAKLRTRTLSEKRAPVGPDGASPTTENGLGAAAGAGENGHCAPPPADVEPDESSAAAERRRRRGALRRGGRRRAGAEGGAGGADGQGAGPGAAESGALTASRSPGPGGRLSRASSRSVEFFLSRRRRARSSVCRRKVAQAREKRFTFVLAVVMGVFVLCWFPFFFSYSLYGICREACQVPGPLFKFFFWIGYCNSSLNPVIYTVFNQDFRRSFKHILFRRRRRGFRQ

For the compound `Cc1ccc(S(=O)(=O)NCCOC(=O)Nc2sc(=S)n(C)c2C)cc1`, in assay [1], the cell count turned out to be 466. For the same compound, the inhibition in assay [1] is 1.6% (inactive); in assay [3], 15% (inactive); in assay [7] it was -15% (inactive); in assay [8], 15.5% (inactive). Also, in assay [2], the inhibition of aggregation is -2.2% (inactive). In addition, the nuclei count in assay [2] was 103%; in assay [3], 108%. The fluorescence slope in assay [4] was -0.5 (inactive). In assay [5], the NADPH fluorescence slope is 3.3e-05 (inactive). In addition, in assay [6], the slope was 0.00618 (inactive).

As to `Cc1cnc(SCCc2ccncc2)nc1C`, in assay [1], the cell count came out at 650. Also, the inhibition in assay [1] is -17% (inactive); in assay [3], -103% (inactive); in assay [7] it was 6.48% (inactive); in assay [8], -3.71% (inactive). Also, the inhibition of aggregation in assay [2] is -22.1% (inactive). For the same compound, the nuclei count stood at 116% in assay [2] and 101% in assay [3]. In addition, the fluorescence slope in assay [4] is -0.278 (inactive). Also, the NADPH fluorescence slope in assay [5] is -1.1e-05 (inactive). In addition, the slope in assay [6] was 0.00606 (inactive).

`COc1ccccc1N1CCN(Cc2nc(N)nc(Nc3ccc(C)c(Cl)c3)n2)CC1`: the cell count in assay [1] stood at 467. Besides, the inhibition in assay [1] was -1.9% (inactive); in assay [3], -5.6% (inactive); in assay [7], 11.5% (inactive); in assay [8] it was 29.6% (inactive). Besides, in assay [2], the inhibition of aggregation was 17.2% (inactive). Moreover, the nuclei count was 97.1% in assay [2] and 100% in assay [3]. The fluorescence slope in assay [4] was -0.501 (inactive). Further, the NADPH fluorescence slope in assay [5] was 1e-05 (inactive). For the same compound, the slope in assay [6] is 0.00625 (inactive).

Consider `CCOc1ccc(-c2cn(S(=O)(=O)c3cccc4nsnc34)nc2N)cc1`, for which the cell count in assay [1] amounted to 316. Besides, the inhibition in assay [1] is -6.1% (inactive); in assay [3] it was -29.1% (inactive); in assay [7], 10.6% (inactive); in assay [8], 28.6% (inactive). Besides, the inhibition of aggregation in assay [2] is 8% (inactive). Further, the values for the nuclei count in assay [2] and in assay [3] were 107% and 66.8%, respectively. The fluorescence slope in assay [4] is -0.484 (inactive). In addition, in assay [5], the NADPH fluorescence slope is -3.8e-05 (inactive). For the same compound, the slope in assay [6] is 0.00478 (inactive).

Regarding `Cc1ccc(NC(=O)C2CC=CCC2C(=O)N2CCCCC2)cc1` (centres undefined), the cell count in assay [1] came out at 636. The inhibition in assay [1] is -23.5% (inactive); in assay [3], -9.5% (inactive); in assay [7], -0.377% (inactive); in assay [8] it was 26.9% (inactive). The inhibition of aggregation in assay [2] is -67% (inactive). Moreover, the nuclei count in assay [2] was found to be 66.9%; in assay [3], 94.3%. The fluorescence slope in assay [4] was -0.499 (inactive). In assay [5], the NADPH fluorescence slope is -2.1e-05 (inactive). Also, the slope in assay [6] was 0.00665 (inactive).

As to `CCN(CC)CCNC(=O)c1ccc(N2CCCCC2)c(NS(=O)(=O)c2ccc(C)cc2)c1`, the cell count in assay [1] worked out at 370. Further, the inhibition in assay [1] was 6.9% (inactive); in assay [3] it was -16% (inactive); in assay [7] it was 13.5% (inactive); in assay [8], 13.1% (inactive). Moreover, in assay [2], the inhibition of aggregation is 1.6% (inactive). For the same compound, the nuclei count is 97.8% in assay [2] and 122% in assay [3]. In assay [4], the fluorescence slope is -0.557 (inactive). For the same compound, the NADPH fluorescence slope in assay [5] was -3.5e-05 (inactive). Further, in assay [6], the slope is 0.00347 (inactive).

Take `O=C(O)C1CC=CCC1C(=O)NCc1ccccc1` (centres undefined): the cell count in assay [1] was determined as 625. In addition, the inhibition was 6% (inactive) in assay [1], -28.4% (inactive) in assay [3], 10% (inactive) in assay [7] and 11.4% (inactive) in assay [8]. Moreover, the inhibition of aggregation in assay [2] is -11% (inactive). Moreover, the nuclei count in assay [2] and in assay [3] was 107% in each case. Further, the fluorescence slope in assay [4] was -0.41 (inactive). Further, the NADPH fluorescence slope in assay [5] was 3.8e-06 (inactive). Moreover, the slope in assay [6] was 0.00502 (inactive).

For `COC(=O)c1ccsc1NC(=O)CN1C(=O)CCC1=O`, the cell count in assay [1] amounted to 479. For the same compound, the inhibition in assay [1] is -5.9% (inactive); in assay [3], -15.8% (inactive); in assay [7], -11.8% (inactive); in assay [8], -9.21% (inactive). Besides, in assay [2], the inhibition of aggregation is 2.9% (inactive). Also, the nuclei count in assay [2] was 86.8%; in assay [3], 100%. For the same compound, the fluorescence slope in assay [4] was -0.476 (inactive). Also, in assay [5], the NADPH fluorescence slope was -3.2e-05 (inactive). In addition, in assay [6], the slope was 0.0049 (inactive).

Regarding `Cc1ccc(C)c(-n2c(CNC(=O)c3ccco3)nnc2SCC(=O)Nc2nnc(C)s2)c1`, the cell count in assay [1] was 656. The inhibition in assay [1] is -6.4% (inactive); in assay [3], 3.7% (inactive); in assay [7], 14.2% (inactive); in assay [8] it was 36.2% (inactive). The inhibition of aggregation in assay [2] is 20.8% (inactive). In addition, the nuclei count in assay [2] worked out at 99.5%; in assay [3] it was 120%. Besides, the fluorescence slope in assay [4] was -0.528 (inactive). Besides, the NADPH fluorescence slope in assay [5] is -3e-05 (inactive). For the same compound, the slope in assay [6] was 0.0063 (inactive).

Take `CCOC(=O)c1sc2cccc(F)c2c1N`: the cell count in assay [1] was found to be 546. Further, the inhibition in assay [1] is -17.8% (inactive); in assay [3] it was 4.5% (inactive); in assay [7] it was -3.55% (inactive); in assay [8], -14.4% (inactive). The inhibition of aggregation in assay [2] is 24.4% (inactive). The nuclei count in assay [2] was 102%; in assay [3], 110%. Also, in assay [4], the fluorescence slope is -0.319 (inactive). For the same compound, the NADPH fluorescence slope in assay [5] was -7.4e-05 (inactive). Moreover, the slope in assay [6] was 0.00522 (inactive).

On to `Cc1ccc(NC(=O)CN2CC(C)SC2=NC2CCCCC2)cc1` (centres undefined), for which the cell count in assay [1] worked out at 519. The inhibition in assay [1] is 10.1% (inactive); in assay [3], -38.8% (inactive); in assay [7], 17.3% (inactive); in assay [8], 13.9% (inactive). For the same compound, the inhibition of aggregation in assay [2] was -7.2% (inactive). The nuclei count in assay [2] was 109%; in assay [3], 112%. The fluorescence slope in assay [4] was -0.514 (inactive). Further, the NADPH fluorescence slope in assay [5] is -4.1e-05 (inactive). In addition, the slope in assay [6] is 0.00585 (inactive).

For the compound `CCOc1cccc(-n2nnnc2-c2ccc(OC)cc2)c1`, the cell count in assay [1] was determined as 208. Besides, the inhibition in assay [1] was 1.2% (inactive); in assay [3] it was -13.7% (inactive); in assay [7], 43% (inactive); in assay [8] it was 61.2% (active). Besides, in assay [2], the inhibition of aggregation is -34.6% (inactive). Besides, the nuclei count in assay [2] was found to be 3.6%; in assay [3], 112%. Besides, the fluorescence slope in assay [4] was -0.591 (inactive). In addition, the NADPH fluorescence slope in assay [5] was -1.5e-05 (inactive). In addition, the slope in assay [6] was 0.00569 (inactive).

Turning to `Cc1ccc(-c2nc3cnccn3c2Nc2ccc3c(c2)OCO3)o1`, the cell count in assay [1] worked out at 913. In addition, the inhibition in assay [1] is 2.3% (inactive); in assay [3], -109% (inactive); in assay [7], 5.62% (inactive); in assay [8] it was 34.7% (inactive). Moreover, the inhibition of aggregation in assay [2] is 2.9% (inactive). Besides, the nuclei count came out at 130% in assay [2] and 114% in assay [3]. For the same compound, the fluorescence slope in assay [4] was -0.483 (inactive). For the same compound, the NADPH fluorescence slope in assay [5] is -6.6e-05 (inactive). Moreover, the slope in assay [6] is 0.00517 (inactive).

On to `COc1ccccc1N1CC(O)=C(c2nc3ccccc3c(=O)[nH]2)C1=N`, for which the cell count in assay [1] was 399. The inhibition in assay [1] was 1.4% (inactive); in assay [3], -73.7% (inactive); in assay [7], 11.7% (inactive); in assay [8], 28.7% (inactive). Further, the inhibition of aggregation in assay [2] is 22.7% (inactive). Moreover, the nuclei count in assay [2] came to 62.7%; in assay [3], 126%. In addition, the fluorescence slope in assay [4] was -0.546 (inactive). For the same compound, the NADPH fluorescence slope in assay [5] was -3.6e-05 (inactive). Moreover, the slope in assay [6] was 0.00655 (inactive).
